The source of these data is PubChem BioAssay (NCI).

The panel holds about 79,000 compounds, 15% with a hit somewhere; the sample as a whole holds those more often. A number with no mark means an inactive call. Calls of active or inactive are those of the source. Cut-off read from the data, not from the text of the source: active = growth inhibition above about 70%; inactive = the rest.

Experiment [1] is described as follows: NCI Yeast Anticancer Drug Screen. Data for the rad50 strain (AID 155).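 Note: 0% = growth of vehicle-only cultures of the same strain.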 The following applies: S. cerevisiae rad50 strain growth inhibition; at 50.0 µM; active compounds read high. The essentials: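 Growth of the mutant yeast was measured after compound exposure and referenced to vehicle-treated cultures.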
Experiment [2] is described as follows: NCI Yeast Anticancer Drug Screen. Data for the mec2-1 strain (AID 157). The note with it: S. cerevisiae mec2-1 strain, at 50.0 µM, active compounds read high. The essentials: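 Compounds were applied to mec2-1 yeast cells. Their growth was then compared with that of vehicle-treated cultures to give growth inhibition.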
Experiment [3] can be described thus: NCI Yeast Anticancer Drug Screen. Data for the sgs1 mgt1 strain (AID 161).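 Note: 0% = growth of cultures given vehicle only.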 The note with it: S. cerevisiae sgs1 mgt1 strain, at 50.0 µM, active compounds read high. The essentials: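 Percent growth inhibition was derived by comparing compound-exposed mutant yeast with vehicle-exposed cultures. The strain carries alterations in DNA damage repair.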
The nature of experiment [4]: NCI Yeast Anticancer Drug Screen. Data for the cln2 rad14 strain (AID 165).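 Note: 0% = growth equal to vehicle treated cultures.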 The note with it: S. cerevisiae cln2 rad14 strain, at 50.0 µM, active compounds read high. The essentials:
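Strain: cln2 rad14 yeast, altered in cell cycle control and DNA damage repair. Read-out: growth inhibition vs vehicle.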

Experiment [5] can be described thus: NCI Yeast Anticancer Drug Screen. Data for the bub3 strain (AID 167). The note with it: S. cerevisiae bub3 mutant strain, at 50.0 µM, active compounds read high. The essentials:
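Whole-cell yeast assay. The mutant strain was incubated with compounds, and growth inhibition was determined by comparison with vehicle-treated cells.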

Experiment [6] in a line: NCI Yeast Anticancer Drug Screen. Data for the mlh1 rad18 strain (AID 175). The note with it: S. cerevisiae mlh1 rad18 strain growth inhibition; at 50.0 µM; active compounds read high. The essentials: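 A repair-deficient yeast strain is exposed to test compound, and growth is scored relative to vehicle-treated controls.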

For `CS1(C)=NC(=O)C2=C(N=1)c1ccccc1S2(=O)=O`, the growth inhibition was -10.9% in experiment [1]; -6% in experiment [2]; -19% in experiment [3]; -19.6% in experiment [4]; 1.85% in experiment [5]; -7.85% in experiment [6].
`CC(C)CCCC(C)C1CCC2C3CC=C4CC(OC(=O)C(Cl)(Cl)Cl)CCC4(C)C3CCC12C` (stereo not drawn): the growth inhibition in experiment [1] is -7.65%; in experiment [2], -7.55%; in experiment [3], -0.7%; in experiment [4], -27.1%; in experiment [5], -28.1%; in experiment [6] it was -5.4%.
Take `c1ccc(CSc2cnnc3ccccc23)cc1`: the growth inhibition was 3.9% in experiment [1]; -10.8% in experiment [2]; 6% in experiment [3]; -11.1% in experiment [4]; 14.1% in experiment [5]; 31.9% in experiment [6].
Consider `N#CNC1=NC(N)C(c2nc3ccccc3[nH]2)=C(CCCC(=O)Nc2cccc([N+](=O)[O-])c2)N1` (stereo not drawn), for which the growth inhibition in experiment [1] was 17.1%; in experiment [2] it was 17.1%; in experiment [3], 5.45%; in experiment [4], 25.9%; in experiment [5], 35.9%; in experiment [6] it was 5.65%.
For `O=C(C[n+]1ccnc2ccccc21)c1ccc(Br)cc1`, the growth inhibition is 15.7% in experiment [1]; -3.05% in experiment [2]; 2% in experiment [3]; 6.45% in experiment [4]; -6.6% in experiment [5]; 13% in experiment [6].
Take `Cc1ccccc1NCc1ccccc1`: the growth inhibition in experiment [1] was 25.8%; in experiment [2], -3.2%; in experiment [3] it was 15.3%; in experiment [4], -29.8%; in experiment [5], 0.35%; in experiment [6], 23.1%.
As for `CCOC(OCC)C(O)c1ccccc1` (stereo not drawn), the growth inhibition in experiment [1] was -17.2%; in experiment [2] it was -17%; in experiment [3], -11.9%; in experiment [4], -15%; in experiment [5], -12.6%; in experiment [6] it was -11%.
With `C/C=C/C(=O)OCCC(C)OC(=O)/C=C/C` (stereo not drawn), the growth inhibition in experiment [1] is 26.1%; in experiment [2], -30.4%; in experiment [3] it was 19.4%; in experiment [4] it was 17.4%; in experiment [5] it was 15.9%; in experiment [6], 5.25%.
On to `O=C(/C=C(\Br)c1ccccc1)c1ccccc1`, for which the growth inhibition in experiment [1] is 99.3% (active); in experiment [2], 99.5% (active); in experiment [3], 99.8% (active); in experiment [4] it was 99.2% (active); in experiment [5] it was 98.9% (active); in experiment [6] it was 99.3% (active).
For the molecule `O=C1Nc2ccccc2Nc2nc3cccccc-3c21`, the growth inhibition was 9.85% in experiment [1]; -15.2% in experiment [2]; -2.4% in experiment [3]; 16.8% in experiment [4]; -6.6% in experiment [5]; -13.8% in experiment [6].
On to `CCCCCCCCCCCCCCCC(=O)Oc1ccc(C(=S)N2CCOCC2)cc1`, for which the growth inhibition in experiment [1] was 20.8%; in experiment [2] it was 1.25%; in experiment [3] it was 2.4%; in experiment [4], 2.9%; in experiment [5] it was 5.05%; in experiment [6], 13.9%.
Regarding `CC(=O)Nc1cccnc1`, the growth inhibition in experiment [1] is -18.1%; in experiment [2], -3.85%; in experiment [3], 4.85%; in experiment [4], -21.1%; in experiment [5], -19.9%; in experiment [6] it was -2.45%.
For the molecule `CN(C)C(=S)/N=C(\N)N(C)C`, the growth inhibition was 4.2% in experiment [1]; -8.55% in experiment [2]; -3.8% in experiment [3]; -0.45% in experiment [4]; 1.7% in experiment [5]; 15.6% in experiment [6].
With `CC(Cc1ccccc1)NC(=O)C1CC2CCCCN2C1C` (stereo not drawn), the growth inhibition in experiment [1] is 4.95%; in experiment [2], 20.4%; in experiment [3] it was 57.2%; in experiment [4] it was 45.9%; in experiment [5] it was 45.5%; in experiment [6], 48.6%.
With `O=C(O)CCc1ccc([N+](=O)[O-])cc1Cl`, the growth inhibition in experiment [1] is 5.8%; in experiment [2], 4.95%; in experiment [3], 7.3%; in experiment [4] it was -24.6%; in experiment [5] it was -17.4%; in experiment [6] it was -0.4%.
On to `COc1ccc(N2C(=O)C3c4[nH]c5ccccc5c4C4CC(C)(C)CC(C)(C)C4C3C2=O)cc1` (stereo not drawn), for which the growth inhibition in experiment [1] was 35.9%; in experiment [2] it was 10.7%; in experiment [3], 13.3%; in experiment [4] it was -13.1%; in experiment [5], 33.1%; in experiment [6] it was 8.65%.
As for `CCCCC/C(C)=N\O`, the growth inhibition in experiment [1] is -19%; in experiment [2] it was 3.8%; in experiment [3] it was 3.35%; in experiment [4], -13.6%; in experiment [5], -7.15%; in experiment [6] it was 13.2%.
Take `COc1cccc(N(CCO)C2CCCCC2)c1`: the growth inhibition in experiment [1] was 12.8%; in experiment [2] it was 4.2%; in experiment [3] it was 18.2%; in experiment [4] it was 15.7%; in experiment [5], 10.9%; in experiment [6], 2%.
Take `COc1ccc(/C=N/NC(=O)O)cc1`: the growth inhibition in experiment [1] is 4.55%; in experiment [2], -5.35%; in experiment [3], -24%; in experiment [4], -12.3%; in experiment [5] it was -32.5%; in experiment [6], -18.4%.
As for `CC(C)(C)OC(=O)NC1CC=CCC1NC(=O)OC(C)(C)C` (stereo not drawn), the growth inhibition was -52.7% in experiment [1]; -11.6% in experiment [2]; -16.6% in experiment [3]; -19.6% in experiment [4]; -17.8% in experiment [5]; -29.1% in experiment [6].
Consider `CCC(=O)Nc1cc(Cl)ccc1Cl`, for which the growth inhibition was 34.2% in experiment [1]; 11.8% in experiment [2]; 10.4% in experiment [3]; 10.2% in experiment [4]; -8.9% in experiment [5]; 11.2% in experiment [6].
`CCC(C)(O)c1cnc(CC(C)C)c(=O)n1O` (stereo not drawn): the growth inhibition was 55.5% in experiment [1]; 32.9% in experiment [2]; 43.3% in experiment [3]; 38.7% in experiment [4]; 38.4% in experiment [5]; 52.2% in experiment [6].
Consider `C1CCCCCc2c(-c3n[nH]c4c3CCCCCCCCCC4)n[nH]c2CCCC1`, for which the growth inhibition in experiment [1] is -8.1%; in experiment [2], -1.45%; in experiment [3], -8.2%; in experiment [4] it was 7.9%; in experiment [5], 2.75%; in experiment [6] it was 43.8%.
Turning to `COc1ccc(C2(C=O)NC(=O)NC2=O)cc1` (stereo not drawn), the growth inhibition was -2.25% in experiment [1]; -22.9% in experiment [2]; -13.5% in experiment [3]; 36% in experiment [4]; -2.6% in experiment [5]; 9% in experiment [6].
With `Cc1c(-c2nc3ccccc3[nH]2)c(=O)n(-c2ccccc2)n1C`, the growth inhibition is -70.2% in experiment [1]; -38.1% in experiment [2]; -24.1% in experiment [3]; 7.25% in experiment [4]; -10.4% in experiment [5]; -38.9% in experiment [6].
Consider `CC(=O)c1cccc(C)n1`, for which the growth inhibition in experiment [1] is 29.8%; in experiment [2], -6.05%; in experiment [3], 22.1%; in experiment [4] it was 18.2%; in experiment [5], 10.9%; in experiment [6] it was 36.7%.
In the case of `NC(=O)C1CC2CC(Cl)C1C2` (stereo not drawn), the growth inhibition in experiment [1] was -0.5%; in experiment [2] it was -0.1%; in experiment [3] it was -18.1%; in experiment [4], -45%; in experiment [5], 9.65%; in experiment [6] it was -22.1%.
As to `COc1c(C)c2c(c(C)c1Cl)Oc1c(C=O)c(O)c(Cl)c(C)c1C(=O)O2`, the growth inhibition is 55% in experiment [1]; 25.4% in experiment [2]; 44.9% in experiment [3]; 23.6% in experiment [4]; 29.4% in experiment [5]; 54.4% in experiment [6].
Regarding `OC(CNc1ccccn1)c1ccccc1` (stereo not drawn), the growth inhibition in experiment [1] is -3.9%; in experiment [2], -44.6%; in experiment [3] it was -35.6%; in experiment [4], 29.2%; in experiment [5] it was -33.8%; in experiment [6], 16.2%.
`OCc1ccccc1CN1CCCC1`: the growth inhibition in experiment [1] is 8.65%; in experiment [2], 1.15%; in experiment [3] it was 17.8%; in experiment [4], -40.1%; in experiment [5] it was 8.1%; in experiment [6], -14.3%.
`CCOC(=O)/C=C/SCC(N)C(=O)OCC` (stereo not drawn): the growth inhibition is -14.4% in experiment [1]; -1.45% in experiment [2]; -12.9% in experiment [3]; 19.6% in experiment [4]; -5.55% in experiment [5]; -4.55% in experiment [6].
On to `COc1cc(C(=O)C(C=O)c2ccccc2)c([N+](=O)[O-])cc1OC` (stereo not drawn), for which the growth inhibition in experiment [1] was 14.8%; in experiment [2], 21.4%; in experiment [3], 21.5%; in experiment [4], 25.8%; in experiment [5], 43%; in experiment [6], 23.1%.
On to `CCOC(=O)C1=C(O)C(=O)N(Cc2ccccc2)C1`, for which the growth inhibition is -4.65% in experiment [1]; -29.6% in experiment [2]; 14.3% in experiment [3]; -0.7% in experiment [4]; 49.5% in experiment [5]; -23.8% in experiment [6].
Take `CSc1nc(-c2ccccc2)c2c(n1)-c1ccccc1CC2`: the growth inhibition is -4.95% in experiment [1]; -6.1% in experiment [2]; 3.05% in experiment [3]; -2.4% in experiment [4]; 17.9% in experiment [5]; -2.35% in experiment [6].
For the molecule `CC(=O)OC(C)/C=C\C#N` (stereo not drawn), the growth inhibition in experiment [1] is -17.9%; in experiment [2] it was 14.3%; in experiment [3] it was 5.25%; in experiment [4], -2.65%; in experiment [5] it was 0.35%; in experiment [6] it was 37.8%.
Consider `C=C[C@@]1(C)CC(=O)[C@]2(O)[C@@]3(C)[C@@H](O)CCC(C)(C)[C@@H]3[C@H](O)[C@@H](OC(C)=O)[C@@]2(C)O1`, for which the growth inhibition in experiment [1] was 0.2%; in experiment [2], -4.4%; in experiment [3], -5.75%; in experiment [4], 9.2%; in experiment [5], -4.15%; in experiment [6] it was -68%.
In the case of `O=C(NCCCCCCNC(=O)C1CCCNC1)C1CCCNC1` (stereo not drawn), the growth inhibition is 19.1% in experiment [1]; -11.7% in experiment [2]; 13.8% in experiment [3]; 15.8% in experiment [4]; 15.4% in experiment [5]; 12.8% in experiment [6].
As for `COc1c(N)c(C)nc(Cl)c1C#N`, the growth inhibition is -10.1% in experiment [1]; 2.95% in experiment [2]; -2.7% in experiment [3]; -1.05% in experiment [4]; -0.75% in experiment [5]; 8.9% in experiment [6].
